Screens (PubChem)
MPTP block: permeability transition pore inhibition | 360,000 compounds, 1.4% hits | AID 602449 | isolated mouse mitochondria, Ca2+ swelling absorbance, 30 min | inhibition, % at 10 µM;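 active = inhibition of 50% or more, scaled per plate between neutral and stimulator controls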
FAS TE block: inhibitors of human fatty acid synthase thioesterase domain; P49327; recombinant FAS-TE, OMFH fluorogenic substrate, fluorescence endpoint; inhibition, % at 15 µM; 360,000 compounds, 0.67% hits; AID 602261;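 active = compounds whose normalised, plate-corrected inhibition of enzyme fluorescence in the single-dose primary screen is 50% or more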
p-CIP stab down: lowers stability of the mouse p/CIP coactivator protein. decrease of EGFP signal, % at 10 µM. 290,000 compounds, 0.01% hits. F442A p/CIP-EGFP cells, EGFP fluorescence, 16 h. Q05BA5;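 active = EGFP signal decrease of at least 30% at 10 µM or well 3 SD below plate mean, unless failing retest; inactive = the rest, including hits failing retest or dose response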
GRIN3A LBD mod: NR3A (human) ligand-binding domain modulation | Tm shift relative to glycine control, % at 25 µM | 340,000 compounds, 2.5% hits | NR3A LBD differential scanning fluorimetry, Tm shift; 0% = protein alone, 100% = glycine-bound protein | AID 1259313;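 active = melting temperature shift of at least 10% of the positive control shift, at one fixed dose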
beta cell repl: inducers of beta-cell replication in MIN6 cells. MIN6 cells proliferation, ATPlite luminescence, 48 h; cells starved in 0.2% serum; 100% = growth in 10% serum. 330,000 compounds, 0.29% hits. proliferation, % at 10 µM;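 active = compounds whose signal lies at least 3.5 SD above the mean of all wells on their plate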
Hits are given with their value; i = inactive; nt = no result shown. Most compounds without a hit are left out; they make up all but 4.1% or so of the library.

SMILES	MPTP block	FAS TE block	p-CIP stab down	GRIN3A LBD mod	beta cell repl
CC(C)(C)C1CCNC(=O)CC1 (stereo unspecified)	i	i	nt	nt	nt
O=C(Nc1ccccc1)OCCOc1ccccc1Br	i	i	i	i	i
NNc1nc(NCc2ccccc2)nc(N2CCOCC2)n1	i	i	i	14	i
N/C(=N\N=C\c1ccc2c(c1)OCO2)SC1CC(=O)N(c2ccc(C(=O)O)cc2)C1=O (stereo unspecified)	i	i	i	i	i
COc1cccc(-c2csc(NC(=O)Nc3ccccc3)n2)c1	i	i	i	32	i
Cc1cccc(Cn2c(=O)n(CCCC(=O)NCc3ccco3)c(=O)c3ccccc32)c1	i	i	i	i	i
C[C@H](CO)N1C[C@H](C)[C@H](CN(C)Cc2ccccc2)Oc2ccc(NC(=O)Nc3ccc(F)cc3)cc2C1=O	i	i	nt	i	i
N#CCCCSc1nnc(Cc2ccc3c(c2)OCO3)o1	i	i	i	12	i
CC(=O)Nc1ccc(S(=O)(=O)Nc2nc3ccccc3s2)cc1	i	i	i	i	i
Cc1c(C(=S)Nc2ccccc2)cnn1-c1ccccc1	i	i	i	15	i
O=C(Nc1ccccc1)C1Cc2c(-c3ccc4c(c3)OCO4)ccnc2O1 (stereo unspecified)	i	i	nt	nt	nt
COc1cc(C(O)c2nc(-c3ccc(C)c(C)c3)cs2)ccc1F (stereo unspecified)	i	i	nt	nt	nt
COc1cc(NC(=S)NCc2ccco2)cc(OC)c1OC	i	i	i	19	i
NC(=O)c1[nH]cnc1N=NN(CCO)Cc1ccccc1	i	i	nt	nt	nt
CC(=O)NC(=S)Nc1ccccc1N1CCCCC1	i	i	i	13	i
Cc1ccc(N2C(=O)CC(N(CCc3ccccc3)C(=S)Nc3ccc(N(C)C)cc3)C2=O)cc1 (stereo unspecified)	i	i	i	i	i
CCCN(CCC)S(=O)(=O)c1ccc(C(=O)OCCN2C(=O)c3cccc4c(N5CCOCC5)ccc(c34)C2=O)cc1	i	i	i	17	i
Cc1cc(C)c(CN2CCN(C(=O)Cn3ccc(N)nc3=O)CC2)c(C)c1	i	i	nt	i	i
CCOC(=O)C1=C(c2ccccc2)N=c2s/c(=C\c3cccc(O)c3)c(=O)n2C1c1cccs1 (stereo unspecified)	i	i	i	14.1	i
CCOC(=O)C1=CCC2C(=O)N(C)C(=O)C12 (stereo unspecified)	i	i	nt	nt	nt
Cc1ccc([N+](=O)[O-])cc1NC(=O)c1c(-c2ccccc2)noc1C	i	i	i	13	i
O=C(CCc1ccccc1)Nc1cc(NC(=O)CCc2ccccc2)cc(C(=O)O)c1	i	i	i	17	i
COc1cc2c(cc1OC)C1=NC(=O)CN1C(SCc1ccccc1C)=N2	i	i	i	26	i
CC(C)C1Cc2[nH][nH]c(=O)c2C(C2CC2)O1 (stereo unspecified)	i	i	nt	nt	nt
COc1ccc(NC(=O)C2CC(=O)N(CCc3ccc(Cl)cc3)C2)cc1 (stereo unspecified)	i	i	i	12	i
SMILES	MPTP block	FAS TE block	p-CIP stab down	GRIN3A LBD mod	beta cell repl
O=C(Nc1cccc(-c2nc3ccccc3[nH]2)c1)c1cccc(NC(=O)c2ccco2)c1	i	i	i	20	i
OCC[C@H]1C[C@@H](O)[C@H](O)[C@]2(CCCc3ccccc3O2)O1	i	i	nt	i	i
COC[C@H]1CCCN1c1ccc2c(c1)O[C@H](COCc1ccccc1)CN([C@H](C)c1ccccc1)S2(=O)=O	i	i	nt	nt	nt
Cc1cc(C)c(S(=O)(=O)/N=C2\C=CC(=O)C(Cl)=C2)c(C)c1	i	i	i	12	i
CCOC(=O)c1cnc2ccc(OCC)cc2c1NCc1cccnc1	i	i	i	i	i
c1ccc2c(-c3nn[nH]n3)cccc2c1	i	i	i	12	i
CC12CCC(C(=O)NCc3ccc4c(c3)OCO4)(OC1=O)C2(C)C (stereo unspecified)	i	i	i	i	i
COCCNC(=O)COc1ncnc2ccc(Br)cc12	i	i	i	13	i
Cc1cc(C(=O)N/N=C/c2ccc(OC(=O)c3ccccc3Br)cc2)n[nH]1	i	i	i	12	i
Cc1ccc(C(=O)N/N=C/c2cc(C)n(-c3ccc(Br)cc3)c2C)cc1[N+](=O)[O-]	i	i	i	14	i
O=C(CCc1ccc(O)cc1)c1c(O)cc(O)cc1O	i	i	i	21	i
CCOC(=O)[C@]12CCCC=C1N(Cc1ccccc1)C(=O)[C@H](CC(=O)NCCCN1CCCC1=O)C2	i	nt	nt	nt	nt
Cc1ccc2c(=O)n3c(nc2c1)C(CC(C)C)NC(=O)c1cccnc1-3 (stereo unspecified)	i	i	nt	nt	nt
O=C(CN1CCCC(O)C1)N1c2ccccc2Sc2ccc(C(F)(F)F)cc21 (stereo unspecified)	i	i	i	i	i
O=C(CCN1C(=O)NC2(CCCC2)C1=O)Nc1ccc(-c2nc3ccccc3s2)cc1	i	i	nt	26	i
O=c1c2cc(F)ccc2sn1-c1ccc(F)cc1	i	i	nt	i	i
COC(=O)[C@]12CCCCC=C1N(Cc1ccco1)C(=O)[C@H](CC(=O)N1CCCCC1)C2	i	i	nt	nt	nt
Cc1ccc(C(=O)CSc2nc3ccccc3o2)cc1	i	i	i	17	i
Cc1ccc(/C=N/NC(=O)c2cc(-c3ccc(C)o3)[nH]n2)cc1	i	i	i	34	i
COC(=O)N1C(=O)[C@@](c2ccccc2)(C(C)C)N1C(=O)OC	i	i	i	i	i
Cc1cc(NCc2ccccn2)ccc1Br	i	i	i	11	i
O=C1CCC(C(=O)Nc2ccc([N+](=O)[O-])cc2)N1 (stereo unspecified)	i	i	nt	i	i
CCOC(=O)c1cc2occc2n1Cc1ccc(F)cc1	i	i	i	15	i
Cc1ccc(Nc2nnc(SCC(=O)Nc3cccc(S(=O)(=O)N4CCCCC4)c3)s2)cc1	i	i	i	18	i
O=C(Nc1cccc(Cl)c1)c1cc(F)cc2c1OCOC2	i	i	i	i	i
SMILES	MPTP block	FAS TE block	p-CIP stab down	GRIN3A LBD mod	beta cell repl
Cc1cccc(C(=O)N2CCN(c3ccc([N+](=O)[O-])c(N4CCOCC4)c3)CC2)c1	i	i	i	i	i
Cc1ccc(S(=O)(=O)N2CCOC2CNC(=O)C(=O)NCCN(C)C)cc1 (stereo unspecified)	i	i	i	13	i
O=C(CCc1ccccc1)NNC(=O)COc1ccccc1	i	i	i	13	i
N#CCCN(Cc1ccccc1)C(=O)CCC(=O)c1ccc(F)cc1	i	i	nt	nt	nt
O=C1NC[C@@H](CCCCN2C[C@H](Cc3ccccc3)N(CC3CCCCC3)C(=O)C2=O)N(CCc2ccccc2)C1=O	i	i	nt	nt	nt
O=C(OCC12CC3CC(CC(C3)C1)C2)c1ccc(NCc2cc(O)ccc2O)cc1	i	i	nt	12	nt
COc1ccc(NC(=O)CC2C(=O)N(c3ccc(Cl)cc3)C(=S)N2NC(=O)c2cccc(F)c2)cc1 (stereo unspecified)	i	i	i	16	i
Cc1ccc(S(=O)(=O)N2CCN(CCc3ccncc3)CC2)cc1	i	i	nt	11	i
O=C(CCc1ccccc1)NNC(=O)Nc1ccc(Br)cc1	i	i	i	12	i
COCCNC(=O)C1CCCN(Cc2cccc(C(F)(F)F)c2)CC1 (stereo unspecified)	i	i	nt	nt	nt
